Assay [1] can be described thus: NCI Yeast Anticancer Drug Screen. Data for the rad50 strain (AID 155).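 Also: 0% = growth of vehicle-only cultures of the same strain.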 To be noted: S. cerevisiae rad50 strain growth inhibition; at 50.0 µM; stronger effect = higher value. A digest of the protocol: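 DNA repair mutant yeast, compound exposure, growth read-out; inhibition is taken relative to vehicle.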
Assay [2] is described as follows: NCI Yeast Anticancer Drug Screen. Data for the mec2-1 strain (AID 157). Particulars: S. cerevisiae mec2-1 strain, at 50.0 µM, stronger effect = higher value. A digest of the protocol: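 Each compound was tested on mec2-1 yeast, a strain altered in DNA damage repair or cell cycle control. Growth inhibition is reported relative to vehicle.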
Assay [3] is described as follows: NCI Yeast Anticancer Drug Screen. Data for the sgs1 mgt1 strain (AID 161).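 Also: 0% = growth of cultures given vehicle only.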 To be noted: S. cerevisiae sgs1 mgt1 strain, at 50.0 µM, stronger effect = higher value. The procedure, abridged: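 Mutant yeast exposed to compound; growth scored against vehicle-only wells.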
Assay [4] can be described thus: NCI Yeast Anticancer Drug Screen. Data for the cln2 rad14 strain (AID 165).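 Also: 0% = growth equal to vehicle treated cultures.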 To be noted: S. cerevisiae cln2 rad14 strain, at 50.0 µM, stronger effect = higher value. The procedure, abridged:
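Test compounds were added to cln2 rad14 yeast cultures; inhibition of growth was then determined by comparison with vehicle treatment.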

The nature of assay [5]: NCI Yeast Anticancer Drug Screen. Data for the bub3 strain (AID 167). To be noted: S. cerevisiae bub3 mutant strain, at 50.0 µM, stronger effect = higher value. The procedure, abridged: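 In this screen, a yeast mutant lacking normal mitotic checkpoint function is challenged with compound. Relative growth versus vehicle gives the inhibition value.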
Assay [6] in a line: NCI Yeast Anticancer Drug Screen. Data for the mlh1 rad18 strain (AID 175). To be noted: S. cerevisiae mlh1 rad18 strain growth inhibition; at 50.0 µM; stronger effect = higher value. A digest of the protocol:
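Inhibition values reflect reduced growth of mutant yeast versus vehicle-treated controls following compound exposure; the mutations affect DNA damage repair.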

In PubChem BioAssay (NCI) one finds growth inhibition data, which are given here for 20 molecules.

About 79,000 compounds went through this panel and 15% of them were active in at least one assay; those are over-represented in the sample as a whole. Values without a mark were called inactive. Calls of active or inactive are those of the source. Rule as the data show it: active = growth inhibition above about 70%; inactive = the rest.

As to `O=c1[nH]c2cccnc2c(=O)n1O`, the growth inhibition was -6.5% in assay [1]; -8.7% in assay [2]; -7.35% in assay [3]; -39.8% in assay [4]; 12.2% in assay [5]; -5.5% in assay [6].

As for `O=C(O)Cc1ccccc1[N+](=O)[O-]`, the growth inhibition in assay [1] was 8.55%; in assay [2], -12.1%; in assay [3], -10.9%; in assay [4], -16.9%; in assay [5], -21.8%; in assay [6] it was -3.95%.

Regarding `O=c1c(-c2ccccc2)nc2ccccc2n1CC1CCCN2CCCC[C@H]12` (stereo not given in full), the growth inhibition is 3.9% in assay [1]; -10% in assay [2]; 18.3% in assay [3]; -38.9% in assay [4]; 22.7% in assay [5]; 19.4% in assay [6].

With `O=C(CC1Sc2ccccc2NC1=O)NNc1c(Cl)cc(Cl)cc1Cl` (stereo not given), the growth inhibition in assay [1] was 6.45%; in assay [2] it was 0.9%; in assay [3], 4%; in assay [4] it was 17.3%; in assay [5], 0.55%; in assay [6], 33%.

On to `Nc1nc(NCCO)c(N=O)c(=O)[nH]1`, for which the growth inhibition is 5.1% in assay [1]; -4.1% in assay [2]; -2.3% in assay [3]; 13.4% in assay [4]; 10.1% in assay [5]; 13.4% in assay [6].

As to `CCN1CCCC1CO` (stereo not given), the growth inhibition in assay [1] was -1.15%; in assay [2], -25.1%; in assay [3], -10.1%; in assay [4], 0.1%; in assay [5], -4.35%; in assay [6], 6.65%.

As for `CCCCOc1ccc(Br)cc1`, the growth inhibition in assay [1] is 12.3%; in assay [2], 5.4%; in assay [3] it was 7.6%; in assay [4] it was 8.1%; in assay [5], 3.1%; in assay [6], -15.1%.

On to `Cn1c(=O)c2[nH]c(SCc3cccnc3)nc2n(C)c1=O`, for which the growth inhibition in assay [1] was -4.35%; in assay [2], -11.1%; in assay [3], 6.85%; in assay [4], -44.9%; in assay [5] it was 4.7%; in assay [6], -10.6%.

Take `COc1ccccc1NC(=O)CC(=O)N1N=C(N2c3ccccc3Sc3ccccc32)CC1c1ccccc1` (stereo not given): the growth inhibition in assay [1] is 2.55%; in assay [2] it was 3.2%; in assay [3], -2.15%; in assay [4], 22.7%; in assay [5], 12.4%; in assay [6], -66.5%.

Turning to `CCCN(CCC)S(=O)(=O)c1ccc(NC(=O)OC(c2ccccc2)(c2ccccc2)c2ccccc2)cc1`, the growth inhibition is 24.1% in assay [1]; -4.3% in assay [2]; 5.4% in assay [3]; 7.95% in assay [4]; -3.7% in assay [5]; 0.95% in assay [6].

Consider `COC1C(/C=[N+](\C)[O-])OC2OC(C)(C)OC21` (stereo not given), for which the growth inhibition in assay [1] was 10.2%; in assay [2] it was -9.5%; in assay [3] it was -12.8%; in assay [4] it was -26.1%; in assay [5], 17.6%; in assay [6], 12.8%.

In the case of `CN(C)S(=O)(=O)c1ccc(Cl)cc1`, the growth inhibition was -1.65% in assay [1]; -4.4% in assay [2]; 2.7% in assay [3]; 0.3% in assay [4]; -0.2% in assay [5]; -9.3% in assay [6].

For `CNC(=O)NC1CCC(C)CC1` (stereo not given), the growth inhibition in assay [1] is 2%; in assay [2], 2.6%; in assay [3], 1.5%; in assay [4] it was -14.3%; in assay [5], -6.25%; in assay [6], 7.85%.

In the case of `COc1ccc(CN2COc3c(ccc4ccccc34)C2)cc1`, the growth inhibition in assay [1] is 36.1%; in assay [2], 22.9%; in assay [3], 31.1%; in assay [4], 17.4%; in assay [5] it was 12.6%; in assay [6], 30.9%.

Consider `O=C(NCCCc1ccccc1)Nc1ccccc1`, for which the growth inhibition is 16.4% in assay [1]; -0.65% in assay [2]; -8.05% in assay [3]; -10.4% in assay [4]; -1.35% in assay [5]; 3.45% in assay [6].

For `C1=C(N2CCOCC2)/C(=C2\SC(=Nc3ccccc3)C(=Nc3ccccc3)N2c2ccccc2)CC1`, the growth inhibition is -5.8% in assay [1]; -5.4% in assay [2]; -7.65% in assay [3]; 14.3% in assay [4]; -5.35% in assay [5]; -28.6% in assay [6].

Turning to `Cc1cc(OCCOc2ccc(N)cc2)ccc1N1C(N)=NC(N)=NC1(C)C`, the growth inhibition in assay [1] is -1.5%; in assay [2], 12.7%; in assay [3] it was 6.65%; in assay [4], 83.2% (active); in assay [5], 1.45%; in assay [6], -3%.

With `Oc1cc(OCCCc2ccc(F)cc2)cc2ccc3ccccc3c12`, the growth inhibition was 50.5% in assay [1]; 43.5% in assay [2]; 20.8% in assay [3]; -32.5% in assay [4]; 54% in assay [5]; 43.1% in assay [6].

With `O=C(O)c1ccc2sc3ccccc3c(=O)c2c1`, the growth inhibition in assay [1] is 14.9%; in assay [2] it was 32.8%; in assay [3] it was 33.3%; in assay [4], -21.2%; in assay [5] it was 21.7%; in assay [6], 39%.

Turning to `O=[N+]([O-])c1ccc2c(ccn2C2OCC(O)C(O)C2O)c1` (stereo not given), the growth inhibition in assay [1] was 5.7%; in assay [2], 13.6%; in assay [3], 8.7%; in assay [4] it was -3.55%; in assay [5] it was 18.1%; in assay [6], -2.7%.
